AmpC detergent – blocks E. coli AmpC beta-lactamase in detergent assay. Potency, µM (highest dose often 114 µM), for the others: at the highest dose activity change, negative = inhibition, actives largely listed as inhibitors. P00811. actives 0.041% (n = 370,000). AmpC hydrolysis of nitrocefin, absorbance 480 nm, 0.01% Triton. AID 485294;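 further: 0% = no-compound wells and -100% = no-enzyme wells; nearly all actives have a fitted effect of over 25% in size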
Target sequence (P00811 whole entry, looked up): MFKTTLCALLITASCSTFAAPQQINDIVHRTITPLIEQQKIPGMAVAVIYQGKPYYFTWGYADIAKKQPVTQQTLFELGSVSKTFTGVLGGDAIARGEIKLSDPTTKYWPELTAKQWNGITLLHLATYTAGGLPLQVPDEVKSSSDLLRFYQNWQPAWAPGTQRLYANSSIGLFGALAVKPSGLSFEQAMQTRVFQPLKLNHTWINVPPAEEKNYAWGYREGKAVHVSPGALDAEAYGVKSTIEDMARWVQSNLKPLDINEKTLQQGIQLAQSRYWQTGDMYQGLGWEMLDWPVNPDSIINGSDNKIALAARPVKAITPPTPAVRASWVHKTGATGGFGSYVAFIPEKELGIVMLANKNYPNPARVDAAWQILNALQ
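20 mM phosphate pH 7.0 + 0.01% (detergent screen) or 0.0001% Triton X-100; 5.3 nM AmpC reagent; cpd preinc 15 min RT; nitrocefin (800 uM stock) to start; A480 q20 s × 4 min; Activity was normalised to no-enzyme and no-compound control wells.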
AMA1 RON2 block – AMA1-RON2 (P. falciparum) interaction inhibition | AlphaScreen AMA1-biotinylated RON2 peptide binding | Potency, µM (series often up to 58.2 µM), for inactives: at the top dose activity change, negative = inhibition, hits mostly inhibitors | actives 0.2% (n = 360,000);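 further: 0% = vehicle wells and -100% = peptide control; nearly all actives have a fitted effect of over 45% in size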
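AMA1 (3D7) with his tag at 25 nM final met compounds first, then biotinylated RON2 peptide at 25 nM; detection used donor plus acceptor beads, 10 µg/mL apiece, read by AlphaScreen after 30 min at room temperature.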
HCV inh – blocks hepatitis C virus; actives 3.4% (n = 340,000); Huh7.5.1 HCVcc-Cre infection, luciferase reporter, 44 h; Potency, µM (series often up to 41.8 µM), for the others: at the highest dose activity change, negative = inhibition, most hits filed as inhibitors
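Luciferase read-out (15 sec integration) after a 15 min room-temperature substrate step quantifies HCVcc-Cre infection. Cells, 1,000 per well, had compound added 4 h post-plating, then virus at ~0.5 moi, and were cultured 44 h.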
Pf growth 96h – P. falciparum growth inhibition at 96 hours; P. falciparum luciferase reporter growth, 96 h; Potency, µM (top dose mostly 28.7 µM), without a hit: at the highest dose activity change, negative = inhibition, most hits filed as inhibitors; actives 6.9% (n = 320,000); AID 504834
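P. falciparum expressing integrated firefly luciferase, in erythrocytes at 2% hematocrit, 0.05% parasitemia, incubated with compounds 96 h at 37 C, 5% CO2. Growth inhibition read as loss of luminescence; two-generation exposure targets delayed-death apicoplast inhibitors.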
Pf growth 48h – inhibits P. falciparum growth in the first generation, 48 h | P. falciparum luciferase growth in erythrocytes, 48 h | Potency, µM (top dose mostly 28.7 µM), without a hit: at the highest dose activity change, negative = inhibition, actives largely listed as inhibitors | actives 5.9% (n = 310,000) | AID 504832
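Luminescence readout; reporter = integrated firefly luciferase in P. falciparum. RBC culture at 2% hematocrit, 0.1% parasitemia final, 37 C/5% CO2; decreased signal taken as growth inhibition.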
AmpC no deterg – inhibitors of E. coli AmpC beta-lactamase without detergent. P00811. AmpC nitrocefin hydrolysis, absorbance 480 nm, 0.0001% Triton. Potency, µM (highest dose often 57.1 µM), for inactives: top-dose activity change, negative = inhibition, hits mostly inhibitors. actives 0.52% (n = 330,000). AID 485341;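 further: plate controls were no compound for no effect and no enzyme for full effect; nearly all actives have a fitted effect of over 20% in size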
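AmpC (5.3 nM in the dispensed reagent) in 20 mM phosphate pH 7.0 with 0.01% (detergent screen) or 0.0001% Triton X-100 was preincubated with compounds for 15 min at room temperature. Nitrocefin was then added from an 800 uM solution, and hydrolysis was followed at 480 nm.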
* = called active by the depositor; ? = inconclusive; . = no result given; [ ] = dose if it differs, or a comment. Rows were chosen to be rich in hits. Some 11% of all compounds tested hit in one or more screens of this group. The call rests on the fitted dose curve; in most records, active means well fitted curve in the direction sought with a large enough effect; inconclusive means small, poorly fitted or top-dose-only effect, or another doubt; inactive means no such curve, though single readings can be large; an effect the other way counts as inactive or inconclusive. Unless noted, on the % scale 0 is the no-effect control and ±100 the full control effect; potency means the concentration at half of the fitted maximal effect.

SMILES | AmpC detergent | AMA1 RON2 block | HCV inh | Pf growth 96h | Pf growth 48h | AmpC no deterg
COc1ccc(-c2nc(C)ncc2-c2ccccc2)c(O)c1 | -6% | -4% | -27% | ? | ? | 15%
CC(=O)c1cc(-c2ccccc2)n(CC(=O)NCc2ccccc2C)c1C | 1% | . | . | . | . | .
Cc1ccc(CNC(=O)c2ccc(CS(=O)(=O)Cc3ccc(F)cc3)o2)cc1 | 0% | . | . | . | . | .
CCOc1ccc(OCC)c(NC(=O)CC(C)n2nc(C)cc2C)c1 (stereo unspecified) | 22% | . | . | . | . | .
CC12CCC(=O)N1C(C(=O)Nc1nc(-c3ccccc3Cl)cs1)CS2 (stereo unspecified) | ? | -4% | 10µM* | ? | ? | -12%
Cc1noc(C)c1S(=O)(=O)N(C)C[C@H]1Oc2ccc(NS(=O)(=O)c3cn(C)cn3)cc2C(=O)N([C@H](C)CO)C[C@@H]1C | . | 0% | 3.5µM* | . | . | 26%
COCCNC(=O)CSc1nc2cc3c(cc2c(=O)n1CCCC(=O)NCc1ccc2c(c1)OCO2)OCO3 | 2% | . | . | . | . | .
CCOCCn1c(=NC(=O)c2ccc(S(=O)(=O)N3CCOCC3)cc2)sc2cc(S(N)(=O)=O)ccc21 | ? | 3% | 22µM* | 6.6µM* | 15µM* | 22%
CCC(C)NC(=O)CSc1nnc(-c2cc(OC)c(OC)c(OC)c2)c(-c2cc(OC)c(OC)c(OC)c2)n1 (stereo unspecified) | 3% | 8% | -1% | 14% | 10µM* | 25%
COCCN(C(=O)c1cccc(N2C(=O)CCC2=O)c1)c1nc(-c2ccc([N+](=O)[O-])cc2)cs1 | ? | -24% | ? | 2% | ? | 136%
Cc1ccccc1CC(=O)NCC1CCCCC1 | 1% | -4% | 3% | 12µM* | -2% | -4%
CNC(=O)c1cnc2sc(N3CCCCCC3)nn2c1=O | 3% | . | . | . | . | .
COc1cc2ccccc2cc1C(=O)Nc1nccs1 | -6% | 1% | 11µM* | 78% | 149% | 0%
Cc1ccc(NC(=O)c2ccc(S(=O)(=O)N3CCCCC3)cc2)cc1 | -5% | 2% | 5% | 12µM* | ? | -30%
Oc1ccc(COC2CCN(Cc3ccccc3)C2)c2cccnc12 (stereo unspecified) | ? | . | . | 12µM* | 8.3µM* | -4%
COc1ccc(-c2cc3cc(OC)c(OC)cc3cn2)cc1 | . | -8% | ? | . | . | 111%
CCOC(=O)C1=C(c2ccccc2)N=c2sc(=Cc3cc(OC)c(OC)c(OC)c3)c(=O)n2C1c1cccs1 (stereo unspecified) | . | 0% | . | . | . | .
CCCCCOc1c(Cl)cc(C(=O)N(Cc2ccc(C)o2)C2CCS(=O)(=O)C2)cc1Cl (stereo unspecified) | -7% | . | . | . | . | .
CCOC(=O)c1c(C)[nH]c(C)c1S(=O)(=O)N(C)CC(=O)N1CCN(c2ccccc2OC)CC1 | 4% | . | . | . | . | .
CCCN(CC(=O)Nc1ccc(F)c(F)c1F)C(=O)Cc1ccc(S(=O)(=O)N2CCOCC2)s1 | -4% | 1% | ? | ? | 12µM* | -29%
CCOc1ccc(NC(=O)CCc2nnc3ccc(N4CCC(C)CC4)nn23)cc1 | 0% | 1% | -9% | ? | 9.3µM* | 174%
CC1(C)N=C(N)N=C(N)N1c1ccc(OCC(=O)N2CCOCC2)cc1 | . | 5% | . | . | . | .
c1cncc(-c2nnc(-c3cccnc3)nn2)c1 | -14% | 2% | ? | ? | 2.6µM* | -9%
CCc1ccc(-c2nc(CS(=O)CC(=O)NCCCN3CCOCC3)c(C)o2)cc1 (stereo unspecified) | -1% | -11% | 0% | 7.4µM* | 67% | 72%
O=C(NNC(=O)c1sccc1-n1cccc1)c1ccc(Cl)cc1 | -2% | 17% | -24% | 0.33µM* | ? | ?
SMILES | AmpC detergent | AMA1 RON2 block | HCV inh | Pf growth 96h | Pf growth 48h | AmpC no deterg
Cc1c(C(=O)N2CCOCC2)sc2nc(-c3ccccc3)cn12 | 0% | -11% | 11% | . | . | 0%
CCCOc1ccc(NC(=O)C(=O)NCCCN2CCOCC2)cc1 | 7% | . | . | . | . | .
CCOC(=O)C1=C(C)NC(C)=C(C(=O)OCC)C1c1ccccc1C=CC(=O)OC(C)(C)C | . | . | . | 8.5µM* | 13µM* | .
COc1cc(SC)ccc1C(=O)Nc1ccc2c(c1)CCC2 | 2% | 6% | 10µM* | -49% | 49% | -35%
Cc1ccc(S(=O)(=O)N2CCCc3cc(NC(=O)c4ccc(C(F)(F)F)cc4)ccc32)cc1 | -2% | . | . | . | . | .
CCNc1nc(NCC)n2c(SCC(=O)N(CC)C3CCCCC3)nnc2n1 | -8% | -11% | -6% | 7.4µM* | ? | 4%
C=CCn1cc(C(=O)c2cc(Br)ccc2O)cc(C#N)c1=O | 1% | 9% | -5% | ? | ? | -40%
COc1ccc(Cn2c(=O)n(-c3ccc(F)c(Cl)c3)c(=O)c3c2c2cc(OC)ccc2n3C)cc1 | 21% | . | . | . | . | .
COc1ccc(NC(=O)COc2ccccc2Cl)cc1S(=O)(=O)N1CCCCC1 | 3% | -12% | 10µM* | 10µM* | 12µM* | -3%
Cc1ccc(-c2nnc(Sc3nc4ccccc4o3)c3ccccc23)cc1 | -8% | 15% | ? | 4% | 12µM* | 46%
COc1ccccc1Cn1ccn(Cc2c(F)cccc2Cl)c(=O)c1=O | 3% | . | . | . | . | .
COc1cc(C(=O)Oc2ccccc2/C=N/NC(=O)c2ccc(C)c(Cl)c2)cc(OC)c1OC | -11% | 19% | ? | ? | -14% | -43%
Fc1ccc(CN2CC[C@H]3C=CCc4cccc(c43)C2)cc1 | 3% | 0% | 7% | ? | 10µM* | -24%
CCCn1c(C(CO)Nc2nc(-c3cccc(Br)c3)cs2)nc2ccccc21 (stereo unspecified) | ? | 36% | ? | 5.9µM* | ? | -3%
CCn1cc(C(=O)N2CCN(c3cccc(C)c3)C(C)C2)c(=O)c2cc(S(=O)(=O)N3CCOCC3)ccc21 (stereo unspecified) | 2% | . | . | . | . | .
Cc1ccc2oc(=O)c3cc(C(=O)Nc4ccc(F)cc4F)sc3c2c1 | 0% | . | . | . | . | .
CCOC(=O)c1[nH]c2c(c1Cc1ccccc1OC)C(=O)CC(c1ccc(OC)cc1)C2 (stereo unspecified) | 13% | . | . | . | . | .
CCn1c(=O)n(CC)c2cc(N3CCCC3)c(NC(=O)c3ccccc3)cc21 | -3% | -9% | ? | ? | -15% | 81%
CCOc1ccc(C(C)=O)cc1COC(=O)CCc1cc(OC)c(OC)c(OC)c1 | 1% | -5% | ? | 8.3µM* | ? | 90%
CCOc1ccc(CCN2C(=S)N([C@@H](CC(C)C)CN3CCCC3CN3C(=S)NC[C@@H]3CC(C)C)C[C@@H]2Cc2ccccc2)cc1 (stereo partly specified) | . | 3% | 5.6µM* | . | . | .

Bioassay records: PubChem BioAssay, National Center for Advancing Translational Sciences (NCATS)
